PubChem BioAssay AID1159580 (chemical genetic matrix, 2015)
In all, about 5,500 compounds went through this assay and about 2,000 (36%) were called active. Not shown: some 18% with an inconclusive outcome. Rule as the data show it: active = normalized growth mostly below about 0.91 (no sharp cut-off); inconclusive = no clear call, values can overlap the other calls; inactive = mostly above about 0.92. This is one part of the list.

Assay: chemical genetic growth profiling, strain panel (AID 1159580);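 also: tested at 20 µM; growth read once vehicle control cultures reached saturation at 30 °C; 1 = growth at the plate median or of vehicle wells; lower values mean less growth of the strain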
Settings: growth OD

Measured: normalized growth

NC1C[C@H]1c1ccccc1 (some centres not stated)
inactive: S. cerevisiae deletion strains, locus YJR075W, strain HOC1, stronger effect = lower value 0.998 | S. cerevisiae deletion strains, locus YKL009W, strain mrt4, stronger effect = lower value 0.989 | S. cerevisiae deletion strains, locus YKL068W, stronger effect = lower value 0.992 | S. cerevisiae deletion strains, locus YKL085W, strain MDH1 (second series), stronger effect = lower value 0.987 | S. cerevisiae deletion strains, locus YKL085W, strain MDH1, stronger effect = lower value 0.987 | S. cerevisiae deletion strains, locus YKL160W, strain elf1, stronger effect = lower value 0.964 | S. cerevisiae deletion strains, locus YKL190W, strain CNB1, stronger effect = lower value 1.01 | S. cerevisiae deletion strains, locus YKR001C, strain vps1, stronger effect = lower value 0.98 | S. cerevisiae deletion strains, locus YKR026C, strain gcn3, stronger effect = lower value 0.984 | S. cerevisiae deletion strains, locus YKR091W, strain srl3, stronger effect = lower value 0.979 | S. cerevisiae deletion strains, locus YLL001W, strain dnm1, stronger effect = lower value 0.977 | S. cerevisiae deletion strains, locus YLL026W, stronger effect = lower value 0.996 | S. cerevisiae deletion strains, locus YLL041C, strain sdh2, stronger effect = lower value 1 | S. cerevisiae deletion strains, locus YLR027C, strain aat2, stronger effect = lower value 0.987 | S. cerevisiae deletion strains, locus YLR039C, strain RIC1, stronger effect = lower value 1.01 | S. cerevisiae deletion strains, locus YLR058C, strain SHM2, stronger effect = lower value 1.01 | S. cerevisiae deletion strains, locus YLR102C, strain apc9, stronger effect = lower value 0.985 | S. cerevisiae deletion strains, locus YLR113W, strain HOG1, stronger effect = lower value 0.981 | S. cerevisiae deletion strains, locus YLR221C, strain rsa3, stronger effect = lower value 1.01 | S. cerevisiae deletion strains, locus YLR258W, strain gsy2, stronger effect = lower value 0.981 | S. cerevisiae deletion strains, locus YLR262C, strain YPT6 (second series), stronger effect = lower value 0.974 | S. cerevisiae deletion strains, locus YLR262C, strain YPT6, stronger effect = lower value 1.03 | S. cerevisiae deletion strains, locus YLR268W, strain sec22, stronger effect = lower value 0.963 | S. cerevisiae deletion strains, locus YLR320W, strain mms22, stronger effect = lower value 1.02 | S. cerevisiae deletion strains, locus YLR330W, strain CHS5, stronger effect = lower value 1.01 | S. cerevisiae deletion strains, locus YLR342W, strain FKS1 (second series), stronger effect = lower value 0.987 | S. cerevisiae deletion strains, locus YLR342W, strain FKS1, stronger effect = lower value 0.973 | S. cerevisiae deletion strains, locus YLR357W, strain rsc2, stronger effect = lower value 0.939 | S. cerevisiae deletion strains, locus YLR370C, strain arc18, stronger effect = lower value 0.989 | S. cerevisiae deletion strains, locus YLR371W, strain rom2, stronger effect = lower value 0.972 | S. cerevisiae deletion strains, locus YLR384C, strain iki3, stronger effect = lower value 0.989 | S. cerevisiae deletion strains, locus YLR418C, strain cdc73, stronger effect = lower value 0.962 | S. cerevisiae deletion strains, locus YML016C, strain PPZ1, stronger effect = lower value 1.01 | S. cerevisiae deletion strains, locus YML032C, strain rad52, stronger effect = lower value 0.985 | S. cerevisiae deletion strains, locus YML120C, strain ndi1, stronger effect = lower value 1.01 | S. cerevisiae deletion strains, locus YML124C, strain tub3, stronger effect = lower value 0.987 | S. cerevisiae deletion strains, locus YMR058W, strain fet3, stronger effect = lower value 1 | S. cerevisiae deletion strains, locus YMR078C, strain ctf18, stronger effect = lower value 0.981 | S. cerevisiae deletion strains, locus YMR125W, strain sto1, stronger effect = lower value 0.939 | S. cerevisiae deletion strains, locus YMR129W, stronger effect = lower value 0.998 | S. cerevisiae deletion strains, locus YMR205C, strain PFK2, stronger effect = lower value 1.02 | S. cerevisiae deletion strains, locus YMR223W, strain ubp8, stronger effect = lower value 0.98 | S. cerevisiae deletion strains, locus YMR231W, strain pep5, stronger effect = lower value 0.975 | S. cerevisiae deletion strains, locus YMR263W, strain SAP30, stronger effect = lower value 1 | S. cerevisiae deletion strains, locus YMR307W, strain GAS1, stronger effect = lower value 0.945 | S. cerevisiae deletion strains, locus YNL067W, strain RPL9B, stronger effect = lower value 1.01 | S. cerevisiae deletion strains, locus YNL071W, strain lat1, stronger effect = lower value 0.984 | S. cerevisiae deletion strains, locus YNL128W, strain TEP1, stronger effect = lower value 1.02 | S. cerevisiae deletion strains, locus YNL153C, strain GIM3, stronger effect = lower value 0.989 | S. cerevisiae deletion strains, locus YNL183C, strain NPR1, stronger effect = lower value 0.933 | S. cerevisiae deletion strains, locus YNL209W, strain ssb2, stronger effect = lower value 0.977 | S. cerevisiae deletion strains, locus YNL233W, strain BNI4, stronger effect = lower value 0.993 | S. cerevisiae deletion strains, locus YNL248C, strain rpa49, stronger effect = lower value 0.929 | S. cerevisiae deletion strains, locus YNL250W, strain rad50, stronger effect = lower value 0.973 | S. cerevisiae deletion strains, locus YNL271C, strain bni1, stronger effect = lower value 0.987 | S. cerevisiae deletion strains, locus YNL298W, strain CLA4, stronger effect = lower value 0.987 | S. cerevisiae deletion strains, locus YNL307C, strain MCK1, stronger effect = lower value 0.988 | S. cerevisiae deletion strains, locus YNL322C, strain KRE1 (second series), stronger effect = lower value 0.98 | S. cerevisiae deletion strains, locus YNL322C, strain KRE1, stronger effect = lower value 1.01 | S. cerevisiae deletion strains, locus YNR049C, strain mso1, stronger effect = lower value 0.989 | S. cerevisiae deletion strains, locus YNR052C, strain pop2, stronger effect = lower value 0.995 | S. cerevisiae deletion strains, locus YOL006C, strain TOP1, stronger effect = lower value 1.05 | S. cerevisiae deletion strains, locus YOL012C, strain htz1 0.845 | S. cerevisiae deletion strains, locus YOL147C, strain pex11, stronger effect = lower value 0.983 | S. cerevisiae deletion strains, locus YOR001W, strain rrp6, stronger effect = lower value 1.02 | S. cerevisiae deletion strains, locus YOR061W, strain CKA2, stronger effect = lower value 1.01 | S. cerevisiae deletion strains, locus YOR069W, strain VPS5, stronger effect = lower value 1.01 | S. cerevisiae deletion strains, locus YOR070C, strain gyp1, stronger effect = lower value 0.992 | S. cerevisiae deletion strains, locus YOR080W, strain dia2, stronger effect = lower value 0.993 | S. cerevisiae deletion strains, locus YOR083W, strain WHI5, stronger effect = lower value 0.934 | S. cerevisiae deletion strains, locus YOR106W, strain vam3, stronger effect = lower value 0.99 | S. cerevisiae deletion strains, locus YOR136W, strain idh2, stronger effect = lower value 0.982 | S. cerevisiae deletion strains, locus YOR144C, strain elg1, stronger effect = lower value 0.988 | S. cerevisiae deletion strains, locus YOR184W, strain ser1, stronger effect = lower value 0.994 | S. cerevisiae deletion strains, locus YOR231W, strain MKK1, stronger effect = lower value 0.986 | S. cerevisiae deletion strains, locus YOR265W, strain rbl2, stronger effect = lower value 0.99 | S. cerevisiae deletion strains, locus YOR270C, strain vph1, stronger effect = lower value 0.997 | S. cerevisiae deletion strains, locus YOR290C, strain snf2, stronger effect = lower value 0.964 | S. cerevisiae deletion strains, locus YOR316C, strain cot1, stronger effect = lower value 0.988 | S. cerevisiae deletion strains, locus YPL051W, strain arl3, stronger effect = lower value 0.983 | S. cerevisiae deletion strains, locus YPL055C, strain LGE1, stronger effect = lower value 1 | S. cerevisiae deletion strains, locus YPL078C, strain atp4, stronger effect = lower value 0.975 | S. cerevisiae deletion strains, locus YPL106C, strain sse1, stronger effect = lower value 0.961 | S. cerevisiae deletion strains, locus YPL240C, strain hsp82, stronger effect = lower value 1.02 | S. cerevisiae deletion strains, locus YPL241C, strain CIN2, stronger effect = lower value 1 | S. cerevisiae deletion strains, locus YPL256C, strain CLN2, stronger effect = lower value 0.956 | S. cerevisiae deletion strains, locus YPR119W, strain clb2, stronger effect = lower value 0.991 | S. cerevisiae deletion strains, locus YPR141C, strain kar3, stronger effect = lower value 0.981 | S. cerevisiae deletion strains, locus YPR163C, strain tif3, stronger effect = lower value 0.983 | S. cerevisiae deletion strains, locus YPR167C, strain met16, stronger effect = lower value 0.984 | S. cerevisiae deletion strains, strain wtn01, stronger effect = lower value 0.964 | S. cerevisiae strains, strain wild type, stronger effect = lower value 1.01
